AddAB inh = less growth of phage-infected E. coli with AddAB; E. coli expressing H. pylori AddAB, absorbance growth; inhibition, % at 11.9 µM; 330,000 tested, 0.29% active; in the data active = inhibition above about 12%
phage Ecoli inh = E. coli growth loss with phage present; inhibition, % at 11.9 µM; 360,000 tested, 0.26% active; growth absorbance; in the data active = inhibition above about 11%
Tat transport = inhibitors of E. coli Tat protein transport; 340,000 tested, 0.036% active; AID 488895; inhibition, % at 10 µM; E. coli MC4100 TorA-mCherry Tat export, fluorescence;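 active = mean replicate inhibition at least 50% and at least half of replicates individually reaching 50%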;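 also: exported cargo escapes ClpAP degradation while cytoplasmic cargo is degraded and loses fluorescence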
E coli growth-1 = bacterial growth inhibition, counter-screen for AddAB inhibitors | E. coli V3065 growth, OD600 absorbance, 18 h | inhibition, % at 11.9 µM | 330,000 tested, 0.27% active | AID 449728;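 active = inhibition above the campaign's mean inhibition across all tested compounds plus 3 SD, cut at about 9.9% in these data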;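 also: uninfected addAB+ strain grown without phage in ampicillin broth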
E coli growth-2 = blocks Escherichia coli growth. 330,000 tested, 0.21% active. OD600, 23 h; stronger effect = lower value. OD600 absorbance (test concentration not listed). AID 1053175;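 active = OD600 absorbance below the run mean of sample wells minus 3.6 SD, in any replicate, cut at about 0.56 in these data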
Large screens that a line does not name were inactive; ! = not active in a repeat. In the library only some 0.5% were active in any assay of this set; here they are far more common.

CCn1cc(C(=O)NCc2ccccc2OC)c(=O)c2ccc(C)nc21	none (no result: phage Ecoli inh, Tat transport)
COC1C=CO[C@@]2(C)Oc3c(C)c(O)c4c(O)c(c5c(nc6cc(C)ccn65)c4c3C2=O)NC(=O)C(C)=CC=CC(C)C(O)C(C)C(O)C(C)C(OC(C)=O)C1C (stereo partly specified)	E coli growth-2 0.062 (no result: AddAB inh, phage Ecoli inh, Tat transport, E coli growth-1)
CC1CN(C(C)CO)C(=O)c2cc(N(C)C)ccc2OC1CN(C)S(C)(=O)=O (stereo unspecified)	none (no result: AddAB inh, phage Ecoli inh, Tat transport, E coli growth-1)
O=C(CCNC(=O)c1ccco1)Nc1ccccc1	none
O=C1NCC(Cc2ccc(O)cc2)N(CCc2cccc(F)c2)C1=O (stereo unspecified)	none (no result: AddAB inh, phage Ecoli inh, Tat transport, E coli growth-1)
CCn1cc(C(=O)OCC(=O)Nc2c(C)cccc2C)c(=O)c2ccc(C)nc21	E coli growth-2 0.49
O=C(c1cc(-c2ccncc2)nc2ccccc12)N1CCN(S(=O)(=O)C=Cc2ccccc2)CC1	none (no result: AddAB inh, phage Ecoli inh, Tat transport, E coli growth-1)
Cc1ccc(S(=O)(=O)NN=Cc2ccc([N+](=O)[O-])o2)cc1C	E coli growth-2 0.48 (no result: AddAB inh, phage Ecoli inh, Tat transport, E coli growth-1)
O=C(c1cnn(-c2ccccc2)c1)c1cc(Br)ccc1O	none
CCOC1OC(C(=O)N2CCN(C)CC2)=CC(c2coc3ccccc3c2=O)C1CCCO (stereo unspecified)	none (no result: AddAB inh, phage Ecoli inh, Tat transport, E coli growth-1)
CCCCCCCCCCCCCCCC[N+](C)(C)CC	E coli growth-2 0.0615
O=[N+]([O-])/C=C/c1cc2ccccc2[nH]1	E coli growth-2 0.5
CCC(C)[C@H](NC(=O)N1CCCCCC1)C(=O)O (stereo partly specified)	none
CC1C(NC(=O)C(=NOC(C)(C)C(=O)O)c2csc(N)n2)C(=O)N1S(=O)(=O)O (stereo unspecified)	E coli growth-2 0.0585 (no result: AddAB inh, phage Ecoli inh, Tat transport, E coli growth-1)
NCCCn1c(C(=O)c2cc(Cl)c(N)c(Cl)c2)c2ccc([N+](=O)[O-])cc2[n+]1[O-]	AddAB inh 15, E coli growth-1 12, E coli growth-2 0.42
CC(Cc1ccccc1)=NNC(=O)CNC(=O)c1cccc(F)c1	none (no result: AddAB inh, phage Ecoli inh, Tat transport, E coli growth-1)
COc1ccc(CNC(=O)c2ccc(C)o2)cc1	E coli growth-1 10
Cc1cc(=O)[nH]c(NN=Cc2ccccn2)n1	none (no result: AddAB inh, phage Ecoli inh, Tat transport, E coli growth-1)
O=C(C1=CC(c2ccc3c(c2)OCO3)CC(OCc2ccc(CO)cc2)O1)N1CCN(Cc2ccc3c(c2)OCO3)CC1 (stereo unspecified)	none (no result: AddAB inh, phage Ecoli inh, Tat transport, E coli growth-1)
C#CCOCCOCCOCCNc1nc(N2CCN(C(=O)C(CCCCN)n3cc(C(N)C(C)CC)nn3)CC2)nc(N2CCN(C(=O)C(C(C)CC)n3cc(C(N)CO)nn3)CC2)n1 (stereo unspecified)	none (no result: AddAB inh, phage Ecoli inh, Tat transport, E coli growth-1)
c1ccc(-c2sc3ccccc3c2-c2ccc(OCCN3CCCCC3)cc2)cc1	none
NC(C(=O)NC1C(=O)N2C(C(=O)O)=C(Cl)CSC12)c1ccccc1 (stereo unspecified)	E coli growth-2 0.06 (no result: AddAB inh, phage Ecoli inh, Tat transport, E coli growth-1)
Nc1ncn(C2O[C@H](CO)[C@@H](O)[C@H]2O)c(=O)n1 (stereo partly specified)	AddAB inh 96.5, E coli growth-1 95.8 (no result: phage Ecoli inh, Tat transport, E coli growth-2)
Cc1ccc2nc(-c3ccncc3)c(Nc3ccccc3)n2c1	none
O=C1C(=O)c2cccnc2-c2ncccc21	phage Ecoli inh 100.8 (no result: AddAB inh, Tat transport, E coli growth-1, E coli growth-2)
CC=C(C)C(=O)OC(C(O)c1cc2ccc(=O)oc2cc1OC)C(C)(C)OC1OC(CO)C(O)C(O)C1O (stereo unspecified)	none (no result: AddAB inh, phage Ecoli inh, Tat transport, E coli growth-1)
CC(NC(=O)c1nc[nH]c1C(=O)NC(CCCCN)C(=O)OC(C)(C)C)C(=O)OCc1ccccc1 (stereo unspecified)	none (no result: AddAB inh, phage Ecoli inh, Tat transport, E coli growth-1)
O=C(O)C1=CC(c2coc3ccccc3c2=O)CC(OCCCCO)O1 (stereo unspecified)	none (no result: AddAB inh, phage Ecoli inh, Tat transport, E coli growth-1)
O=C1NCC(Cc2cccc3ccccc23)N(CC2CCCCC2)C1=O (stereo unspecified)	none (no result: AddAB inh, phage Ecoli inh, Tat transport, E coli growth-1)
O=C(C1=C[C@H](c2ccccc2)C[C@H](OCc2ccc(CO)cc2)O1)N1CCOCC1	E coli growth-2 0.65
FC(F)(F)c1cccc(CNC(=S)Nc2ccccc2)c1	none
CCCC(C#Cc1ccsc1)=C1c2ccccc2C(=O)N1c1ccccc1	none (no result: AddAB inh, phage Ecoli inh, Tat transport, E coli growth-1)
CC1=NN(C(N)=S)C(=O)C1N=Nc1ccc(C)c(Br)c1 (stereo unspecified)	E coli growth-1 13
c1ccc(CCNc2ccnc3cc4ccccc4cc23)cc1	E coli growth-2 0.5 (no result: AddAB inh, E coli growth-1)
Cc1cc(C)cc(NC(=O)c2ccc([N+](=O)[O-])o2)c1	none (no result: AddAB inh, E coli growth-1)
OCC1(CO)COC(c2ccccc2)=N1	none
N#CC(=Cc1ccc(O)c([N+](=O)[O-])c1)c1nc2ccccc2s1	none (no result: AddAB inh, phage Ecoli inh, Tat transport, E coli growth-1)
Cc1ccn2c(Nc3ccc4c(c3)OCO4)c(-c3ccccn3)nc2c1	E coli growth-2 0.427
CCn1cc(C(=O)N[C@@H](C)C(=O)NCCCO)c(=O)c2cc3c(cc21)OCO3	none (no result: AddAB inh, E coli growth-1)
COc1ccc2c3c(cccc13)C(=O)N(O)C2=O	E coli growth-2 0.377
CC(C)CC1CN=C(N)N1CC1CCCN1CC(C)N1CC(Cc2ccccc2)N(CCc2ccc(Cl)c(Cl)c2)C1=N (stereo unspecified)	E coli growth-2 0.2 (no result: AddAB inh, phage Ecoli inh, Tat transport, E coli growth-1)
O=C(Nc1nnc(C2=COCCO2)o1)c1cccc(Br)c1	E coli growth-2 0.48
CC(=O)c1cn(CC(=O)Nc2ccc(C)c(C)c2)c2ccccc12	none
CN(C)C(=O)/C(=C\c1ccc(-c2cccc([N+](=O)[O-])c2)o1)NC(=O)c1ccccc1	none
COc1ccc(C2CC(=O)C=C(c3cc(OC)ccc3OC)C2)cc1 (stereo unspecified)	none (no result: AddAB inh, phage Ecoli inh, Tat transport, E coli growth-1)
COC(=O)c1ccc2c(c1O)C(=O)c1ccccc1C2=O	none

High-throughput results deposited in PubChem by several laboratories.
